The nature of test [1]: NCI Yeast Anticancer Drug Screen. Data for the rad50 strain (AID 155).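 Further: 0% = growth of vehicle-only cultures of the same strain.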 Particulars: S. cerevisiae rad50 strain growth inhibition, hits give high values. The gist of the method: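 Readout: growth inhibition relative to vehicle-treated cultures. Compound exposure was carried out in a genetically defined yeast strain deficient in DNA damage repair.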
Test [2] is described as follows: NCI Yeast Anticancer Drug Screen. Data for the mec2-1 strain (AID 157). Particulars: S. cerevisiae mec2-1 strain, hits give high values. The gist of the method:
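Using mec2-1 yeast: add compound, measure growth, express inhibition versus vehicle-treated cultures.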

The nature of test [3]: NCI Yeast Anticancer Drug Screen. Data for the sgs1 mgt1 strain (AID 161).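 Further: 0% = growth of cultures given vehicle only.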 Particulars: S. cerevisiae sgs1 mgt1 strain, hits give high values. The gist of the method: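 Compounds are added to genetically altered yeast, and growth is compared with cultures given vehicle alone to give percent inhibition.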
The nature of test [4]: NCI Yeast Anticancer Drug Screen. Data for the cln2 rad14 strain (AID 165).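 Further: 0% = growth equal to vehicle treated cultures.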 Particulars: S. cerevisiae cln2 rad14 strain, hits give high values. The gist of the method:
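Yeast strain cln2 rad14, bearing defects in cell cycle control and DNA repair, serves as the test system; values reflect growth inhibition compared with vehicle.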

Test [5] is described as follows: NCI Yeast Anticancer Drug Screen. Data for the bub3 strain (AID 167). Particulars: S. cerevisiae bub3 mutant strain, hits give high values. The gist of the method:
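Readout: yeast growth inhibition, expressed relative to vehicle-only wells. The test organism is a mutant strain from a panel with lesions in DNA repair or checkpoint genes.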

Test [6] in a line: NCI Yeast Anticancer Drug Screen. Data for the mlh1 rad18 strain (AID 175). Particulars: S. cerevisiae mlh1 rad18 strain growth inhibition, hits give high values. In a few lines:
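Steps: expose repair-defective yeast to compound; measure growth; express inhibition against vehicle-treated controls.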

Where [7] appears, read: at 5.0 µM (retest, dose inferred, filed as 0.5).
Where [8] appears, read: at 50.0 µM (retest, dose inferred, filed as 5.0).

About 79,000 compounds went through this panel and 15% of them were active in at least one assay; those are over-represented in the sample as a whole. Unmarked numbers belong to inactive results. Active and inactive are the calls of the source. No stated cut-off is given here; in the data, active means growth inhibition above about 70%; inactive means the rest.

Our source for the growth inhibition values is PubChem BioAssay (NCI).

Take `CCN(CC)CCCNc1nc(NCCCN(CC)CC)c2nc(-c3ccccc3)c(-c3ccccc3)nc2n1`: the growth inhibition in test [1] (setting [7]) was -3%; in test [1] (setting [8]), 93% (active); in test [1] (at 50.0 µM), 66.5%; in test [2] (setting [7]), 2%; in test [2] (setting [8]), 93% (active); in test [2] (at 50.0 µM), 61.4%. For the same compound, the growth inhibition in test [3] (setting [7]) is -2%; in test [3] (setting [8]), 94% (active); in test [3] (at 50.0 µM) it was 63.8%; in test [4] (setting [7]), 0%; in test [4] (setting [8]), 47%; in test [4] (at 50.0 µM) it was 77.4% (active). Moreover, the growth inhibition in test [5] (setting [7]) is -4%; in test [5] (setting [8]), 92% (active); in test [5] (at 50.0 µM), 56.1%; in test [6] (setting [7]), -6%; in test [6] (setting [8]), 94% (active); in test [6] (at 50.0 µM), 98.5% (active).

Take `CCN1/C(=C/C=C/C=C\C=C\c2sc3ccc4ccccc4c3[n+]2CC)Sc2ccc3ccccc3c21`: the growth inhibition in test [1] (setting [7]) is 28%; in test [1] (setting [8]), 68%; in test [1] (at 50.0 µM) it was 49.2%; in test [2] (setting [7]) it was 21%; in test [2] (setting [8]), 80% (active); in test [2] (at 50.0 µM) it was 46.8%. Also, the growth inhibition in test [3] (setting [7]) was 25%; in test [3] (setting [8]), 75% (active); in test [3] (at 50.0 µM), 47.6%; in test [4] (setting [7]) it was 48%; in test [4] (setting [8]), 65%; in test [4] (at 50.0 µM), 54%. Moreover, the growth inhibition was 34% in test [5] (setting [7]); 65% in test [5] (setting [8]); 30.4% in test [5] (at 50.0 µM); 25% in test [6] (setting [7]); 73% (active) in test [6] (setting [8]); 40.6% in test [6] (at 50.0 µM).

With `O=[N+]([O-])c1ccc(S(=O)(=O)N/N=C/C=C/c2ccccc2)cc1`, the growth inhibition in test [1] (setting [7]) was 6%; in test [1] (setting [8]), 13%; in test [1] (at 50.0 µM), 71% (active); in test [2] (setting [7]), 2%; in test [2] (setting [8]) it was 17%; in test [2] (at 50.0 µM), 37%. Also, the growth inhibition in test [3] (setting [7]) was 4%; in test [3] (setting [8]) it was 14%; in test [3] (at 50.0 µM) it was 87.5% (active); in test [4] (setting [7]), -4%; in test [4] (setting [8]) it was 16%; in test [4] (at 50.0 µM), 48.3%. The growth inhibition in test [5] (setting [7]) was 6%; in test [5] (setting [8]) it was 36%; in test [5] (at 50.0 µM), 48.6%; in test [6] (setting [7]) it was 6%; in test [6] (setting [8]) it was 39%; in test [6] (at 50.0 µM), 75.5% (active).

In the case of `[Br][Pt+2][Br].[NH-]c1cccc(I)c1.[NH-]c1cccc(I)c1`, the growth inhibition is 2% in test [1] (setting [7]); 60% in test [1] (setting [8]); 39.5% in test [1] (at 50.0 µM); 1% in test [2] (setting [7]); 31% in test [2] (setting [8]); 22.2% in test [2] (at 50.0 µM). The growth inhibition in test [3] (setting [7]) was 8%; in test [3] (setting [8]), 39%; in test [3] (at 50.0 µM), 30.8%; in test [4] (setting [7]), -1%; in test [4] (setting [8]), 27%; in test [4] (at 50.0 µM), 12.6%. In addition, the growth inhibition is 1% in test [5] (setting [7]); -5% in test [5] (setting [8]); 3.25% in test [5] (at 50.0 µM); 5% in test [6] (setting [7]); 81% (active) in test [6] (setting [8]); 88.8% (active) in test [6] (at 50.0 µM).

Regarding `COC12C(COC(N)=O)C3=C(C(=O)C(C)=C(N)C3=O)N1CC1C2N1C(=O)c1ccc(Cl)cc1` (stereo not given), the growth inhibition was 12% in test [1] (setting [7]); 57% in test [1] (setting [8]); 43.3% in test [1] (at 50.0 µM); 15% in test [2] (setting [7]); 75% (active) in test [2] (setting [8]); 50.1% in test [2] (at 50.0 µM). Moreover, the growth inhibition in test [3] (setting [7]) is 20%; in test [3] (setting [8]) it was 81% (active); in test [3] (at 50.0 µM), 65.5%; in test [4] (setting [7]), 3%; in test [4] (setting [8]), 72% (active); in test [4] (at 50.0 µM), 46.4%. For the same compound, the growth inhibition in test [5] (setting [7]) is 3%; in test [5] (setting [8]), 50%; in test [5] (at 50.0 µM), 43.4%; in test [6] (setting [7]) it was 25%; in test [6] (setting [8]) it was 86% (active); in test [6] (at 50.0 µM), 71.1% (active).

As for `CC1=C(C(=O)Nc2ccccc2)C(c2ccc(C(C)C)cc2)C(C(=O)Nc2ccccc2)=C(C)N1`, the growth inhibition was 0% in test [1] (setting [7]); 94% (active) in test [1] (setting [8]); 97.5% (active) in test [1] (at 50.0 µM); -3% in test [2] (setting [7]); 91% (active) in test [2] (setting [8]); 94.6% (active) in test [2] (at 50.0 µM). Further, the growth inhibition is 0% in test [3] (setting [7]); 94% (active) in test [3] (setting [8]); 47.6% in test [3] (at 50.0 µM); -13% in test [4] (setting [7]); 94% (active) in test [4] (setting [8]); 90.8% (active) in test [4] (at 50.0 µM). The growth inhibition is 2% in test [5] (setting [7]); 93% (active) in test [5] (setting [8]); 91% (active) in test [5] (at 50.0 µM); -3% in test [6] (setting [7]); 90% (active) in test [6] (setting [8]); 96.2% (active) in test [6] (at 50.0 µM).

For the compound `COc1cc(C2c3cc4c(cc3C(OC3CCCCO3)C3COC(=O)C23)OCO4)cc(OC)c1OC` (stereo not given), the growth inhibition in test [1] (setting [7]) is -2%; in test [1] (setting [8]), 19%; in test [1] (at 50.0 µM), 31.9%; in test [2] (setting [7]) it was -1%; in test [2] (setting [8]), 7%; in test [2] (at 50.0 µM) it was 18.6%. Also, the growth inhibition was -10% in test [3] (setting [7]); 11% in test [3] (setting [8]); 23.4% in test [3] (at 50.0 µM); -3% in test [4] (setting [7]); -2% in test [4] (setting [8]); 2.35% in test [4] (at 50.0 µM). Also, the growth inhibition in test [5] (setting [7]) is 4%; in test [5] (setting [8]), 30%; in test [5] (at 50.0 µM) it was 54.4%; in test [6] (setting [7]) it was -6%; in test [6] (setting [8]), 14%; in test [6] (at 50.0 µM), 33.9%.

`CC12OC1C(=O)c1ccccc1C2=O` (stereo not given): the growth inhibition was 4% in test [1] (setting [7]); 85% (active) in test [1] (setting [8]); 88.5% (active) in test [1] (at 50.0 µM); 15% in test [2] (setting [7]); 93% (active) in test [2] (setting [8]); 92.1% (active) in test [2] (at 50.0 µM). In addition, the growth inhibition is 9% in test [3] (setting [7]); 87% (active) in test [3] (setting [8]); 89.9% (active) in test [3] (at 50.0 µM); 19% in test [4] (setting [7]); 65% in test [4] (setting [8]); 57.6% in test [4] (at 50.0 µM). Besides, the growth inhibition was 9% in test [5] (setting [7]); 96% (active) in test [5] (setting [8]); 90.9% (active) in test [5] (at 50.0 µM); -2% in test [6] (setting [7]); 95% (active) in test [6] (setting [8]); 81.6% (active) in test [6] (at 50.0 µM).

In the case of `S=C(Nc1ccccc1)[S][Sb]([S]C(=S)Nc1ccccc1)[c]1ccccc1`, the growth inhibition in test [1] (setting [7]) was -5%; in test [1] (setting [8]), 80% (active); in test [1] (at 50.0 µM), 41.4%; in test [2] (setting [7]) it was -6%; in test [2] (setting [8]) it was 98% (active); in test [2] (at 50.0 µM), 20%. The growth inhibition in test [3] (setting [7]) was -56%; in test [3] (setting [8]) it was 77% (active); in test [3] (at 50.0 µM), 43.1%; in test [4] (setting [7]) it was -8%; in test [4] (setting [8]), 34%; in test [4] (at 50.0 µM) it was 12.1%. The growth inhibition is -11% in test [5] (setting [7]); 25% in test [5] (setting [8]); 3.15% in test [5] (at 50.0 µM); -2% in test [6] (setting [7]); 94% (active) in test [6] (setting [8]); 63.4% in test [6] (at 50.0 µM).

For `CCCn1cnc2c(SCc3ccc(Cl)cc3Cl)nc(N)nc21`, the growth inhibition was 12% in test [1] (setting [7]); 14% in test [1] (setting [8]); 97.1% (active) in test [1] (at 50.0 µM); 12% in test [2] (setting [7]); 12% in test [2] (setting [8]); 97.2% (active) in test [2] (at 50.0 µM). Further, the growth inhibition was 13% in test [3] (setting [7]); 15% in test [3] (setting [8]); 97% (active) in test [3] (at 50.0 µM); 12% in test [4] (setting [7]); -9% in test [4] (setting [8]); 97.2% (active) in test [4] (at 50.0 µM). In addition, the growth inhibition is 13% in test [5] (setting [7]); 16% in test [5] (setting [8]); 97.5% (active) in test [5] (at 50.0 µM); 11% in test [6] (setting [7]); 12% in test [6] (setting [8]); 95.7% (active) in test [6] (at 50.0 µM).
